Laboratory results published in PubChem BioAssay AID1851 (National Center for Advancing Translational Sciences (NCATS), 2009).
Several values for one entry are separate records, joined by “and”; a condition that tells them apart may be missing. Equal entries are not always repeated. The campaign covered roughly 16,000 compounds. About 2,600 (16%) were called active. About 20% were inconclusive and are not listed. Not all results are given here. Unmarked numbers belong to inactive results. Calls come from the whole dose curve; as a rule, active = well fitted curve in the direction sought with a large enough effect; inconclusive = small, poorly fitted or top-dose-only effect, or effect the other way; inactive = no such curve, though single readings can be large or run the other way.

Target: Cytochrome P450 2D6 (Homo sapiens) (UniProt P10635)
Sequence (P10635 whole entry, looked up): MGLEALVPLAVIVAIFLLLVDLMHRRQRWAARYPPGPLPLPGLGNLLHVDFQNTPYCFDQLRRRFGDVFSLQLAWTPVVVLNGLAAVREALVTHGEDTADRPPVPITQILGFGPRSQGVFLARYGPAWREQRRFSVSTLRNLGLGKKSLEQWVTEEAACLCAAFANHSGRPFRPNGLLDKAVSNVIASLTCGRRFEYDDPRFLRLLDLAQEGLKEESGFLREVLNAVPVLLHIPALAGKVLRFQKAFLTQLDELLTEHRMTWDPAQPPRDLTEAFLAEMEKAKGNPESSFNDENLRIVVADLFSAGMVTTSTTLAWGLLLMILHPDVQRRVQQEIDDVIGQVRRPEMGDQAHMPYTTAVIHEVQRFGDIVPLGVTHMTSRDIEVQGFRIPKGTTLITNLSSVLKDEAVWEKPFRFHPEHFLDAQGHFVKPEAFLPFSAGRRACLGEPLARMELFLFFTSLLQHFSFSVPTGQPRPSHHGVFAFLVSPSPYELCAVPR
Assay: Cytochrome panel assay with activity outcomes
Details: recombinant CYP, pro-luciferin dealkylation, luminescence, p450-cyp2d6; series mostly up to 57.1 µM
% is set by controls: 0 for no effect and ±100 for the full control effect.

Row | SMILES | activity, negative = inhibition | AC50
1 | CN(C)c1ccnc(-c2ccccc2C(F)(F)F)n1 |  | inactive
2 | CCCN[C@@H](C)C(=O)Nc1ccccc1C |  | inactive
3 | N#Cc1ccc(C(c2nnnn2Cc2ccccc2)N2CCCC2)cc1 (stereo not drawn) |  | 7.94 µM (active)
4 | O=C1C=CC(=Nc2cccc3c(N=C4C=CC(=O)O4)cccc23)O1 | 3.55% [at 11.4 µM] | 
5 | Cc1ccccc1C(=O)NC(NCc1ccco1)C(Cl)(Cl)Cl (stereo not drawn) |  | inactive
6 | CC(=O)N1CCC(=O)N(C(C)C)c2ccccc21 |  | 3.16 µM (active)
7 | COC(=O)c1ccccc1NC(=O)C(CCS(C)(=O)=O)NC(C)=O (stereo not drawn) |  | inactive
8 | COc1cc(NC(=O)c2ccccc2)c(OC)cc1NC(=O)CN1CCN(c2ccccn2)CC1 |  | inactive
9 | Cc1ccccc1N1CCN(C(=O)c2ccccc2NC(=O)/C=C\C(=O)O)CC1 |  | inactive
10 | COc1ccc([N+](=O)[O-])cc1COc1ccc2c(-c3ccccc3)cc(=O)oc2c1 |  | inactive
11 | Cc1cc(=O)[nH]c(-n2[nH]c3c(c2=O)CCCC3)n1 |  | inactive
12 | COc1ccc(COC(=O)N/N=C2/C[C@@H](O)[C@@H](O)[C@@H]3[C@H]4C(=O)N(c5ccc(F)cc5F)C(=O)[C@@H]4CC[C@H]23)cc1 | -14.9% [at 11.4 µM] | 
13 | O=S(=O)(NCc1cc(-c2ccc(Cl)cc2)no1)c1ccc(Cl)cc1 |  | 0.631 µM (active)
14 | Cc1ccc(C)c(NC(=O)NCc2ccc(Cl)cc2)c1 |  | 3.98 µM (active)
15 | Cc1oc(C(C)(C)C)cc1C(=O)Nc1cccc(/C=C/C(=O)O)c1 |  | inactive
16 | CCOc1ccc(C(=O)Nc2ccc(NC(=O)c3ccco3)c(Cl)c2)cc1Br |  | inactive
17 | O=C(NC1CCCCC1)C12CC3CC(C1)CC(n1cncn1)(C3)C2 |  | 11.2 µM (active)
18 | N#Cc1c(-c2ccccc2)ccnc1Oc1ccccc1 |  | inactive
19 | COc1ccc(S(=O)(=O)N(CC(=O)N2CCCC2)Cc2ccccc2)cc1 |  | inactive
20 | O=C(N[C@@]1(C(=O)O)C[C@@H]1c1ccccc1)c1ccccc1 | 11.3% [at 11.4 µM] | 
21 | COc1ccccc1N1CCN(CCN2C(=O)CC3(CCCC3)CC2=O)CC1 |  | inactive
22 | NC1(C(=O)O)CC(C(=O)O)C1 (stereo not drawn) |  | inactive
23 | Cc1sc2nc(SCc3nc(-c4cccs4)no3)n(-c3ccccc3)c(=O)c2c1C |  | inactive

Row | SMILES | activity, negative = inhibition | AC50
24 | CO/N=C(\C(=O)N[C@@H]1C(=O)N2C(C(=O)O)=C(COC(N)=O)CS[C@@H]12)c1ccco1 |  | inactive
25 | OC(CCN1CCCCC1)(c1ccccc1)c1ccccc1 |  | 5.01 µM (active)
26 | CC(C)(C)N(NC(=O)Nc1ccc(Cl)c(Cl)c1)C(=O)c1ccccc1 |  | 28.2 µM (active)
27 | COc1nc(C)nc(Cl)c1NC1=NCCN1 |  | inactive
28 | O=c1cc(N2CCN(c3cccc(Cl)c3)CC2)[nH]c(=O)n1C1CCCCC1 |  | inactive
29 | O=S(=O)(c1ccccc1)N1CCC2(CC1)CN(c1ncccn1)C2 |  | inactive
30 | Cc1noc(C)c1-c1ccc2ncnc(N(C)C)c2c1 |  | inactive
31 | Cl/C(=C\n1cncn1)c1ccc(Cl)cc1Cl |  | inactive
32 | Cc1cc(NC(=O)CSc2nc3ccccc3c(=O)n2CCCC(=O)NCc2ccco2)n[nH]1 |  | 15.8 µM (active)
33 | CC(=O)N1CCC2(CCCN(Cc3ccccc3)C2)CC1 |  | 2.51 µM (active)
34 | CCOCC(=O)Nc1cc(C(=O)Nc2ccccc2)ccc1Cl |  | inactive
35 | CN1CCN(c2ncc3ncc(=O)n(-c4ccccc4)c3n2)CC1 |  | inactive
36 | O=S(=O)(c1ccccc1)N1CCC2(CCN(c3ncccn3)CC2)CC1 |  | inactive
37 | C[C@@H](c1ccccc1)N1C(=O)[C@H]2[C@H]3[C@H](O)[C@H](O)C/C(=N/OC[C@@H](O)COCc4ccco4)[C@H]3CC[C@@H]2C1=O | -0.906% [at 11.4 µM] | 
38 | CCOC(=O)c1c(NC(=O)Cn2cc([N+](=O)[O-])cn2)sc2c1CCC2 |  | inactive
39 | Cc1ccc(C(=O)NCc2ccc(N3CCN(C(=O)OC(C)(C)C)CC3)cc2)cc1 |  | inactive
40 | Cc1ccc(CNC(=O)C2CC(c3ccccc3[N+](=O)[O-])=NO2)o1 (stereo not drawn) |  | inactive
41 | O=C(NCCCCc1ccccc1)C1CC(c2ccccc2[N+](=O)[O-])=NO1 (stereo not drawn) |  | 0.1 µM (active)
42 | CC(=O)N1CCC2(CCCN(C(c3ccccc3)c3ccccc3)C2)CC1 |  | 7.94 µM (active)
43 | COC(=O)[C@H]1C[C@@H]1[C@H](NC(=O)c1cccnc1)c1ccccc1 |  | inactive
44 | O=S(=O)(c1cccc(-c2nnc(-c3ccc(Br)cc3)o2)c1)N1CCCCCC1 |  | inactive
45 | CN(C)Cc1ccccc1-c1cc(NC2CC2)ncn1 |  | 0.0398 µM (active)
46 | OC[C@@H](O)[C@@H](O)[C@@H](O)[C@@H](O)c1nc2ccc(Cl)cc2[nH]1 | 19.4% [at 11.4 µM] | 

Row | SMILES | activity, negative = inhibition | AC50
47 | O=[N+]([O-])c1cccc(/C=N/Nc2cc(Cl)nc(-c3ccccc3)n2)c1 |  | inactive
48 | N[C@H](C(=O)O)[C@H](O)C(=O)O |  | inactive
49 | Cc1nc(-c2cccnc2)sc1C(N)=O |  | inactive
50 | CC1CCCC(NC(=O)C2CCN(S(=O)(=O)N3CCC4(CC3)OCCO4)CC2)C1C (stereo not drawn) |  | inactive
51 | O=C(NCCc1c[nH]c2ccccc12)[C@H]1C[C@@H]1[C@H](NP(=O)(c1ccccc1)c1ccccc1)c1ccccc1 |  | inactive
52 | Cc1ccc(NS(=O)(=O)c2cc(C(=O)N3CCc4ccccc4C3)ccc2Cl)cc1 |  | inactive
53 | CCOC(=O)c1ccc(NC(=O)CC2NCCNC2=O)cc1 (stereo not drawn) |  | inactive
54 | COc1ccc(C(=O)N/N=C/c2cccc3cccnc23)cc1 |  | inactive
55 | CCCCOC(=O)c1cc2c(cn1)[nH]c1ccccc12 |  | inactive
56 | CCn1cc(C(=O)O)c(=O)c2cc(F)c(N3CCNCC3)nc21 | 6.39% [at 25.6 µM] | 
57 | Cc1ccc(CCN2CC(C(=O)NC3CCCC3)CC2=O)cc1 (stereo not drawn) |  | inactive
58 | O=C(OCC#CCSc1nnc(-c2cccc3ccccc23)o1)c1ccco1 |  | inactive
59 | CCc1cc2c(=O)[nH]cnc2s1 |  | inactive
60 | CC(=O)c1c(N2CCC(C(N)=O)CC2)nc(=S)n(-c2ccccc2)c1C |  | inactive
61 | COc1ccc(/C=C(\C#N)C(N)=O)c(OC)c1 | -4.62% [at 11.4 µM] | 
62 | COc1cccc(Nc2ncc3nc(CCc4ccccc4)c(=O)n(Cc4cccs4)c3n2)c1 |  | inactive
63 | Cc1ccnc(NS(=O)(=O)c2ccc(NC(=O)C3CCCNC3=O)cc2)n1 (stereo not drawn) |  | inactive
64 | O=C(O)CC(c1cccc2ccccc12)n1cccc1 (stereo not drawn) |  | inactive
65 | C[C@H]1C[C@H]2[C@H]3CCC4=CC(=O)C=C[C@@]4(C)[C@]3(F)[C@H](O)C[C@]2(C)[C@@]1(O)C(=O)COP(=O)(O)O | 2.95% [at 11.4 µM] | 
66 | Cc1ccc(-c2nc3ccccc3o2)cc1NC(=O)Cc1cccs1 |  | inactive
67 | CN1CCC(=C2c3ccccc3CC(=O)c3sccc32)CC1 |  | 7.94 µM (active) and 3.16 µM (active) and 5.01 µM (active)
68 | NCCSS(=O)(=O)CCN | 27.6% [at 11.4 µM] | 
